# Source: PubChem BioAssay (EPA / NIEHS)
# Calls of active or inactive are those of the source. The calls were made as follows: active = hit-call score of the fitted dose curve at least 0.9, where 1 is the maximum; inactive = score below 0.9.
# Legend:
# [1] = ATG_CRE_CIS: Attagene CIS-FACTORIAL HepG2 Assay for human cAMP Responsive Element (CRE) binding protein 3 (AID 2282926); conditions: HepG2 CRE cis-reporter, Attagene multiplexed mRNA; actives raise or lower the signal
# Procedure, shortened: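 Endogenous CRE-binding activity in HepG2 is reported through a cis-regulated transfected reporter. Following a day of exposure, mRNA levels are determined by reverse transcription PCR and fluorescent fragment analysis; fits run in both directions versus DMSO.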
# [2] = target: CCAAT/enhancer-binding protein beta (Homo sapiens) (UniProt P17676); assay: ATG_C_EBP_CIS: Attagene CIS-FACTORIAL HepG2 Assay for human CCAAT/Enhancer Binding Protein (C/EBP) beta (AID 2282927); conditions: HepG2 Attagene cis-factorial transcription factor reporter; actives raise or lower the signal
# Procedure, shortened: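 Chemical-treated HepG2 cells (24 h) bearing cis-regulated reporter constructs were processed for total RNA, then reverse transcription, PCR amplification, fluorescent primer extension and fragment analysis; gain- and loss-of-signal were fitted against DMSO.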
# [3] = ATG_CMV_CIS: Attagene CIS-FACTORIAL HepG2 Assay for human CMV (Internal Marker) (AID 2282928); conditions: HepG2 CMV promoter reporter, transcription factor profiling; actives raise or lower the signal;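 also: endpoint acts as a background internal control marker rather than a target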
# Procedure, shortened: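 Endogenous transcription factor activity read in HepG2 via transfected cis-promoter reporter units. After 24 h dosing, reporter mRNA measured by RT-PCR/capillary electrophoresis; gain or loss of signal fit relative to DMSO.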
# [4] = ATG_DR4_LXR_CIS: Attagene CIS-FACTORIAL HepG2 Assay for human Liver X Receptor (LXR), DR4 submotif (AID 2282929); conditions: HepG2 Attagene DR4 cis-reporter, mRNA transcription; actives raise or lower the signal
# Procedure, shortened: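 After transient transfection with multiplexed cis-promoter reporter units, HepG2 cells received test chemicals for 24 h. Reporter mRNA induction, detected by fluorescence after RT-PCR and capillary electrophoresis, was scored relative to DMSO.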
# [5] = target: Aryl hydrocarbon receptor (Homo sapiens) (UniProt P35869); assay: ATG_Ahr_CIS: Attagene CIS-FACTORIAL HepG2 Assay for human Aryl Hydrocarbon Receptor (Ahr) (AID 2282930); conditions: HepG2 AhR cis-factorial reporter transcription; actives raise or lower the signal
# Procedure, shortened: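 Following 24 h of chemical dosing, transfected HepG2 liver cells with cis-driven reporter units were lysed for RNA; reporter mRNA was quantified via RT-PCR and capillary electrophoresis, and responses fitted bidirectionally from DMSO.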
# [6] = ATG_AP_1_CIS: Attagene CIS-FACTORIAL HepG2 Assay for human Activator Protein 1 (AP-1) (AID 2282931); conditions: HepG2 Attagene cis-factorial AP-1 reporter mRNA; actives raise or lower the signal
# Procedure, shortened: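 After 24 h incubation with test chemical, RNA from transfected HepG2 cells was reverse-transcribed, amplified, fluorescently labelled and digested before capillary electrophoresis. Reporters were driven by cis-regulatory promoters; activity fitted bidirectionally versus DMSO.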
# [7] = ATG_AP_2_CIS: Attagene CIS-FACTORIAL HepG2 Assay for human Activator Protein 2 (AP-2) (AID 2282932); conditions: HepG2 AP-2 cis-reporter, Attagene transcription factor profiling; actives raise or lower the signal
# Procedure, shortened: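 Bidirectional curve fitting against DMSO was applied to reporter mRNA signals from HepG2 cells 24 h after dosing. Cis-promoter reporter units, transiently transfected, were read by RT-PCR plus capillary electrophoresis.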
# [8] = ATG_BRE_CIS: Attagene CIS-FACTORIAL HepG2 Assay for human Bone Morphogenetic Protein (BMP) Response Element (BRE) (AID 2282933); conditions: HepG2 BMP response element reporter, Attagene transcription factor profiling; actives raise or lower the signal
# Procedure, shortened: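 Multiplexed cis-reporter assay, HepG2, 24 h exposure. mRNA from reporter units quantified via RT-PCR/CE; DMSO baseline; bidirectional curve fit.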
# [9] = target: Transcription factor E2F1 (Homo sapiens) (UniProt Q01094); assay: ATG_E2F_CIS: Attagene CIS-FACTORIAL HepG2 Assay for human E2F Transcription Factor 1 (AID 2282935); conditions: HepG2 Attagene cis-reporter, E2F reporter RNA transcripts; actives raise or lower the signal
# Procedure, shortened: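 Multiplexed cis-reporter assay: HepG2, transient transfection, 24 h dosing, mRNA quantitation by labeled RT-PCR and CE.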
# [10] = ATG_E_Box_CIS: Attagene CIS-FACTORIAL HepG2 Assay for human Enhancer Box (E-box) (AID 2282936); conditions: HepG2 E-box cis-reporter transcription, actives raise or lower the signal
# Procedure, shortened: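 Multiplexed CIS reporter system in transiently transfected HepG2 cells measures native transcription factor activity. Reporter RNA after 24 h exposure is profiled by RT-PCR-capillary electrophoresis.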
# [11] = ATG_M_61_CIS: Attagene CIS-FACTORIAL HepG2 Assay for M61 Transcription Factor (Internal Marker) (AID 2282937); conditions: HepG2 Attagene CIS-FACTORIAL M61 internal marker reporter; actives raise or lower the signal
# Procedure, shortened: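 Using transiently transfected HepG2 liver cells, reporter transcript levels were assessed 24 h post-dosing by RT-PCR and capillary electrophoresis. Changes in either direction were fitted relative to DMSO controls.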
# [12] = ATG_EGR_CIS: Attagene CIS-FACTORIAL HepG2 Assay for human Early Growth Response 1 (EGR1) (AID 2282938); conditions: HepG2 Attagene CIS-FACTORIAL EGR reporter mRNA; actives raise or lower the signal
# Procedure, shortened: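 Fluorescent capillary-electrophoresis signal of reporter cDNA fragments serves as read-out. HepG2 cells bear transiently transfected cis-promoter reporter units and are exposed 24 h; gain- or loss-of-signal is fitted against DMSO.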
# [13] = ATG_ERE_CIS: Attagene CIS-FACTORIAL HepG2 Assay for Estrogen Response Element (ERE) (AID 2282940); conditions: HepG2 ERE cis-reporter, Attagene RNA transcript; actives raise or lower the signal
# Procedure, shortened: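 Fluorescence of capillary-separated, FAM-labelled reporter cDNA fragments indicates reporter mRNA levels in HepG2 cells exposed to chemicals for 24 h. Transient transfection with cis-regulated units; data fitted in both directions against DMSO.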
# [14] = ATG_Ets_CIS: Attagene CIS-FACTORIAL HepG2 Assay for human Erythroblast Transformation Specific (ETS) (AID 2282941); conditions: HepG2 ETS cis-reporter transcription, actives raise or lower the signal
# Procedure, shortened: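 Steps: transfect HepG2 with multiple reporter units; treat compound 24 h; isolate RNA, DNase-treat, reverse-transcribe; PCR-amplify, label with 6-FAM, digest with HpaI; separate by capillary electrophoresis. Activity fitted both directions versus DMSO.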
# [15] = target: Hepatocyte nuclear factor 3-beta (Homo sapiens) (UniProt Q9Y261); assay: ATG_FoxA2_CIS: Attagene CIS-FACTORIAL HepG2 Assay for human Forkhead box A2 (FOXA2) (AID 2282942); conditions: HepG2 cis-reporter transcription factor activity, 24 h; actives raise or lower the signal
# Procedure, shortened: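 Fluorescence signal of reporter cDNA fragments, separated by capillary electrophoresis, reflects endogenous transcription factor activity in transfected HepG2 after 24 h. Both increases and decreases fitted against DMSO.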
# [16] = ATG_FoxO_CIS: Attagene CIS-FACTORIAL HepG2 Assay for human Forkhead box O (FoxO) (AID 2282943); conditions: HepG2 Attagene cis-reporter, FoxO element, mRNA; actives raise or lower the signal
# Procedure, shortened: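 24 h chemical exposure, HepG2 with transient cis-MRTU transfection. RNA extraction, oligo(dT) RT, reporter-specific PCR, primer-extension labelling, HpaI digestion, CE fragment analysis; bidirectional fit, DMSO baseline.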
# [17] = ATG_GLI_CIS: Attagene CIS-FACTORIAL HepG2 Assay for human Zinc Finger Protein GLI1 (AID 2282945); conditions: HepG2, Attagene cis-factorial reporter mRNA, GLI element; actives raise or lower the signal
# Procedure, shortened: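 HepG2 cells transiently transfected with cis-promoter multiplexed reporter units report endogenous transcription factor activity. After 24 h chemical exposure, reporter mRNA was quantified by RT-PCR, 6-FAM labelling, HpaI digestion and capillary electrophoresis, with bidirectional fitting against DMSO.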
# [18] = ATG_GATA_CIS: Attagene CIS-FACTORIAL HepG2 Assay for human GATA Binding Protein (AID 2282944); conditions: HepG2 GATA cis-element reporter, Attagene multiplex mRNA; actives raise or lower the signal
# Procedure, shortened: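 After transfecting HepG2 cells with multiple cis-regulated reporter units, chemicals are dosed for 24 h; isolated RNA undergoes RT-PCR and fluorescent labeling before capillary electrophoresis, with activity expressed against DMSO.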
# [19] = ATG_M_19_CIS: Attagene CIS-FACTORIAL HepG2 Assay for M19 Transcription Factor (Internal Marker) (AID 2282939); conditions: HepG2 Attagene CIS-FACTORIAL M19 internal marker reporter; actives raise or lower the signal
# Procedure, shortened: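 Signals come from fluorescence of labelled reporter-specific PCR fragments resolved by capillary electrophoresis, following 24 h treatment of HepG2 cells transfected with cis-promoter reporter units; activity was fitted in both directions relative to DMSO.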
# Sequence of Hepatocyte nuclear factor 3-beta (Homo sapiens) (Q9Y261 whole entry, looked up, the tested form may be a part): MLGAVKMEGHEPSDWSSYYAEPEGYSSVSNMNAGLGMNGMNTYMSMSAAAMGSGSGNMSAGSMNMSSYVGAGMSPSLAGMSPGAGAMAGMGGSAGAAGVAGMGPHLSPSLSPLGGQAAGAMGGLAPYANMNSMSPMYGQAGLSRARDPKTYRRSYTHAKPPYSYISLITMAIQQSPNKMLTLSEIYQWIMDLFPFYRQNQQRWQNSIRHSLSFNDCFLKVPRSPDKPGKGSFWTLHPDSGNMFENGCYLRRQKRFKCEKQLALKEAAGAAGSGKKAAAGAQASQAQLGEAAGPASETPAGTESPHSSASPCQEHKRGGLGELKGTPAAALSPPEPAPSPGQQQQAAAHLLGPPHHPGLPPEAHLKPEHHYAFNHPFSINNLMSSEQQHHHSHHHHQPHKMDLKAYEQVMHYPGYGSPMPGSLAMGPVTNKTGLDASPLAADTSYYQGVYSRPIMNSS
# Sequence of Aryl hydrocarbon receptor (Homo sapiens) (P35869 whole entry, looked up): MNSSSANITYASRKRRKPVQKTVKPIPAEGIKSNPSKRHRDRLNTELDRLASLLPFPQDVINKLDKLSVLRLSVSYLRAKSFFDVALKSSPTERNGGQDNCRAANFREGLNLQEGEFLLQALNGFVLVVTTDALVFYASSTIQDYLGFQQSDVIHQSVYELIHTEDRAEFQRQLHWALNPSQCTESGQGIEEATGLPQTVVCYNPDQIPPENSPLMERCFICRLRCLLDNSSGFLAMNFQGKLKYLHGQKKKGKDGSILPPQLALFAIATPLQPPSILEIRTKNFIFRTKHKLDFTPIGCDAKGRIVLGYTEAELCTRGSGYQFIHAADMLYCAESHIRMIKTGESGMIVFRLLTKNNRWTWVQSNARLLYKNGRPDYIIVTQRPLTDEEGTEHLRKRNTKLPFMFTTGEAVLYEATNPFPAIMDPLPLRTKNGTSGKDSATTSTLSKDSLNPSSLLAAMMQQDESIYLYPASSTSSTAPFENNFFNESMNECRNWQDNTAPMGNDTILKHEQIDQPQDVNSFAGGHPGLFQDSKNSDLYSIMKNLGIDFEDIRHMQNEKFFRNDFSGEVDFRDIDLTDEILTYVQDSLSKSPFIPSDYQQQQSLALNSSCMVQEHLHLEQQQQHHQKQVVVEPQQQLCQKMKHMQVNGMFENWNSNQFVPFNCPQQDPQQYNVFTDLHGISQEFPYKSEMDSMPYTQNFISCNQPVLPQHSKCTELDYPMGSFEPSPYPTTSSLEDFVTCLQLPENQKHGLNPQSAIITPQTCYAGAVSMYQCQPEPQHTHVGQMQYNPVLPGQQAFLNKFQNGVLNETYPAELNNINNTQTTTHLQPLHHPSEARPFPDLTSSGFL
# Sequence of CCAAT/enhancer-binding protein beta (Homo sapiens) (P17676 whole entry, looked up, the tested form may be a part): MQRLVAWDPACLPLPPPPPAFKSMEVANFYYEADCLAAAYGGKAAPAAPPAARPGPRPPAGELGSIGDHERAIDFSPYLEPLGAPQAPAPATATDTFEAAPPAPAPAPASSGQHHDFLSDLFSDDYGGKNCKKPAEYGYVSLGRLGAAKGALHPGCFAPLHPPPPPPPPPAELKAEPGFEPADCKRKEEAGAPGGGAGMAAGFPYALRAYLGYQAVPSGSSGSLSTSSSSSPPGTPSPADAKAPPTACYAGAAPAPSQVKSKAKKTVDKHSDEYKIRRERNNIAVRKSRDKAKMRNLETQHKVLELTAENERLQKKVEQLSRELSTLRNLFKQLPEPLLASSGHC
# Sequence of Transcription factor E2F1 (Homo sapiens) (Q01094 whole entry, looked up): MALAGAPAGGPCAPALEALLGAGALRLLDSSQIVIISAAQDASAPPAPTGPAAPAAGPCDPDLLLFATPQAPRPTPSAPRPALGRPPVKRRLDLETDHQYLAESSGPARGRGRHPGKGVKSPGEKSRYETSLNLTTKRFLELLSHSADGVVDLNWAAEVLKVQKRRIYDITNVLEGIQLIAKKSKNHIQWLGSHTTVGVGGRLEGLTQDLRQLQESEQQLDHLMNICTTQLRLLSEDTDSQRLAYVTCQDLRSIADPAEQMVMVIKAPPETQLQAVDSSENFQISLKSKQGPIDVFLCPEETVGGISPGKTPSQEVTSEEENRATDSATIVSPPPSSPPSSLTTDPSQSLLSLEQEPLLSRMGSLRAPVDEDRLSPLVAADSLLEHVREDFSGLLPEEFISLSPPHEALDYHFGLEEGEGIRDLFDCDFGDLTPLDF
structure (smiles),measurement,setting,value
OC1C(O)C(O)C(O)C(O)C1O (centres undefined),outcome,[1],inactive
same,outcome,[2],inactive
same,outcome,[3],inactive
same,outcome,[4],inactive
same,AC50,[5],70.3 µM (active)
same,outcome,[6],inactive
same,outcome,[7],inactive
same,outcome,[8],inactive
same,outcome,[9],inactive
same,outcome,[10],inactive
same,outcome,[11],inactive
same,outcome,[12],inactive
same,outcome,[13],inactive
same,outcome,[14],inactive
same,outcome,[15],inactive
same,outcome,[16],inactive
same,outcome,[17],inactive
CCC(=O)OCc1ccccc1,outcome,[1],inactive
same,outcome,[2],inactive
same,outcome,[3],inactive
same,outcome,[4],inactive
same,outcome,[5],inactive
same,outcome,[6],inactive
same,outcome,[7],inactive
same,outcome,[8],inactive
same,outcome,[9],inactive
same,outcome,[10],inactive
same,outcome,[11],inactive
same,outcome,[12],inactive
same,outcome,[14],inactive
same,outcome,[15],inactive
same,outcome,[16],inactive
same,outcome,[18],inactive
same,outcome,[17],inactive
CC(C)=CCCC(C)CC=O (centres undefined),outcome,[1],inactive
same,outcome,[2],inactive
same,outcome,[3],inactive
same,outcome,[4],inactive
same,outcome,[5],inactive
same,outcome,[6],inactive
same,outcome,[7],inactive
same,outcome,[8],inactive
same,outcome,[9],inactive
same,outcome,[10],inactive
same,outcome,[11],inactive
same,outcome,[12],inactive
same,outcome,[19],inactive
same,outcome,[14],inactive
same,outcome,[15],inactive
same,outcome,[18],inactive
same,outcome,[17],inactive
CC1COc2ccccc2N1C(=O)C(Cl)Cl (centres undefined),outcome,[1],inactive
same,outcome,[2],inactive
same,outcome,[3],inactive
same,outcome,[4],inactive
same,outcome,[5],inactive
same,AC50,[6],27.4 µM (active)
same,outcome,[7],inactive
same,outcome,[8],inactive
same,outcome,[9],inactive
same,outcome,[10],inactive
same,outcome,[11],inactive
same,AC50,[12],41.1 µM (active)
same,outcome,[14],inactive
same,outcome,[15],inactive
same,AC50,[16],21 µM (active)
same,outcome,[17],inactive
Clc1nc(C(Cl)(Cl)Cl)c(Cl)c(Cl)c1Cl,outcome,[1],inactive
same,outcome,[2],inactive
same,AC50,[3],24.9 µM (active)
same,AC50,[4],18 µM (active)
same,AC50,[5],12.6 µM (active)
same,AC50,[6],28.8 µM (active)
same,outcome,[7],inactive
same,outcome,[8],inactive
same,AC50,[9],22.6 µM (active)
same,outcome,[10],inactive
same,outcome,[11],inactive
same,outcome,[19],inactive
same,outcome,[13],inactive
same,AC50,[14],54.2 µM (active)
same,outcome,[15],inactive
same,outcome,[16],inactive
same,AC50,[18],58.8 µM (active)
same,AC50,[17],55.8 µM (active)
CN(CCOc1ccc(CC2SC(=O)NC2=O)cc1)c1ccccn1 (centres undefined),outcome,[1],inactive
same,outcome,[2],inactive
same,outcome,[3],inactive
same,outcome,[4],inactive
same,outcome,[5],inactive
same,outcome,[6],inactive
same,outcome,[7],inactive
same,outcome,[8],inactive
same,outcome,[9],inactive
same,outcome,[10],inactive
same,outcome,[12],inactive
same,outcome,[19],inactive
same,AC50,[13],0.0823 µM (active)
same,outcome,[14],inactive
same,outcome,[15],inactive
same,outcome,[18],inactive
same,outcome,[17],inactive
CC(C)=CCC[C@H](C)CC=O,outcome,[1],inactive
same,outcome,[2],inactive
same,outcome,[3],inactive
same,outcome,[4],inactive
same,outcome,[5],inactive
same,outcome,[6],inactive
same,outcome,[7],inactive
same,outcome,[8],inactive
same,outcome,[9],inactive
same,outcome,[10],inactive
same,outcome,[12],inactive
same,outcome,[19],inactive
same,outcome,[14],inactive
same,outcome,[15],inactive
same,outcome,[16],inactive
same,outcome,[18],inactive
same,outcome,[17],inactive
